A short description of test [1]: inhibitors of TNFa-induced NFkB p65 translocation, primary screen, imaging, HUVEC, MLSMR starter and 10KST1 sets (AID 438;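 active = inhibition above 20% together with a positive visual image hit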;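 note: compound added about 3h40 before a 20 min TNFalpha stimulation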;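 for inhibition: signal is the nuclear over cytoplasmic p65 intensity ratio per well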). As to conditions: HUVEC TNFa-induced p65 nuclear translocation; cell count: measured here: nuclei count (cytotoxicity indicator), at 2.08 µM; inhibition: at 2 µM, stronger effect = higher value, 0% TNFa-plus-vehicle, 100% no-TNFa wells.
Test [2] can be described thus: inhibitors of mutant huntingtin aggregation, primary screen, imaging, exon1htt(103Q)mCFP cells, high-content imaging (AID 483;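 active = visual image review flags a hit and inhibition of aggregation exceeds 20%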;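 note: compound exposure lasted 3 days before fixation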;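 for nuclei count: percent of the per-plate median nuclei count of sample wells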). As to conditions: exon1htt(103Q)mCFP cell line, aggregate imaging, at 2 µM; inhibition of aggregation: stronger effect = higher value; nuclei count: measured here: cell count, toxicity.
Test [3] can be described thus: inhibitors of E-selectin induction by TNFa, primary screen, imaging, HUVEC, immunofluorescence, MLSMR starter and 10KST1 sets (AID 487).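 For inhibition: signal is fraction of cell area covered by stained E-selectin grains.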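 For nuclei count: 100% = median nuclei count of all wells on the same plate.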 The settings on record: HUVEC TNFalpha-induced E-selectin immunofluorescence imaging, at 2 µM; inhibition: stronger effect = higher value; nuclei count: measured here: cell number, toxicity.
Test [4] deals with Voltage-gated potassium channel subunit beta-2 (Rattus norvegicus) (UniProt P62483). In words: KvBeta enzyme negative modulators, primary screen, biochemical, NADPH fluorescence (AID 622;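 active = fluorescence slope higher than the sample average by over 3 SD, cut at about -0.22 in these data, passing the limit was not always enough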;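 note: slope of raw intensity against log time taken from 70 to 1610 s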). As to conditions: recombinant KvBeta, 4-cyanobenzaldehyde reduction, at 10 µM, stronger effect = higher value.
For test [5] the target is unchanged. As to the kind of experiment: KvBeta positive modulators, primary screen, biochemical, NADPH fluorescence (AID 623;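 active = NADPH fluorescence slope more negative than the mean of all samples by about 3 SD, 99.7% confidence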;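 note: fluorescence intensity change per second fitted from 20 to 320 s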). The settings on record: Recombinant KvBeta, NADPH fluorescence decrease slope, 10 min; at 10 µM; stronger effect = lower value.
Test [6] addresses Alpha-2C adrenergic receptor (Homo sapiens) (UniProt P18825). In words: modulators of alpha2C/GIRK thallium flux, primary screen, cell-based, HEK293 alpha2C/GIRK1/2 (AID 624;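 active = fluorescence slope after compound addition differing from the mean of all screened samples at 99.7% confidence, in either direction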;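 note: slope of fluorescence ratio to pre-addition baseline per second over 15 to 24 s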). The settings on record: thallium flux BTC fluorescence, at 10 µM, actives lie on both sides.
Test [7] in a line: inhibitors of Sendai virus-induced IRF3 signaling, primary screen, TLR/RLR signaling modifier project, cell-based, Sendai virus stimulus, luciferase, 10K MLSCN set (AID 602276;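 active = inhibition at or above 50% at 10 µM; inactive = inhibition below 50%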;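 note: firefly luciferase from ISG56 promoter only with Renilla not read in this screen; 0% = Sendai virus plus DMSO and 100% = medium plus DMSO without virus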). As to conditions: HEK293 RL24 IRF3 luciferase reporter, at 10 µM, stronger effect = higher value.
Test [8] in a line: inhibitors of poly I:C-induced TLR3 signaling, primary screen, cell-based, poly I:C stimulus, luciferase, 10K MLSCN set (AID 602277;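 active = inhibition of the reporter signal at or above 50%; inactive = inhibition below 50%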). As to conditions: HEK293-TLR3 RL24 IRF3 luciferase reporter, at 10 µM, stronger effect = higher value.

Activity calls are given as the source filed them.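 Rule for the calls, unless noted: active = visually confirmed hit in the image check and inhibition above 20%; inconclusive = visually confirmed hit but inhibition not above 20%; inactive = no visual hit in the image check.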

Sequence of Alpha-2C adrenergic receptor (Homo sapiens) (P18825 whole entry, looked up): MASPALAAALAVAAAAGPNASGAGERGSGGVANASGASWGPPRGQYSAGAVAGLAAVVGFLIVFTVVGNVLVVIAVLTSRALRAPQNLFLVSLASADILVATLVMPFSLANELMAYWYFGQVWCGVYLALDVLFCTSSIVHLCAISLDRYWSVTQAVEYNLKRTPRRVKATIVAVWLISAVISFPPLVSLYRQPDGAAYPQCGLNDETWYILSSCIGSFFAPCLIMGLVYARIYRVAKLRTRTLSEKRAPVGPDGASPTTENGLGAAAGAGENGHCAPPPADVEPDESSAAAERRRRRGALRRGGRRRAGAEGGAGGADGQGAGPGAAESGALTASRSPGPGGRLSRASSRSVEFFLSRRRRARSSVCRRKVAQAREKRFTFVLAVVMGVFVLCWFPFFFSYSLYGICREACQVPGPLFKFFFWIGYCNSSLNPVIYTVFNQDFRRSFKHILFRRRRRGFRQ
Sequence of Voltage-gated potassium channel subunit beta-2 (Rattus norvegicus) (P62483 whole entry, looked up): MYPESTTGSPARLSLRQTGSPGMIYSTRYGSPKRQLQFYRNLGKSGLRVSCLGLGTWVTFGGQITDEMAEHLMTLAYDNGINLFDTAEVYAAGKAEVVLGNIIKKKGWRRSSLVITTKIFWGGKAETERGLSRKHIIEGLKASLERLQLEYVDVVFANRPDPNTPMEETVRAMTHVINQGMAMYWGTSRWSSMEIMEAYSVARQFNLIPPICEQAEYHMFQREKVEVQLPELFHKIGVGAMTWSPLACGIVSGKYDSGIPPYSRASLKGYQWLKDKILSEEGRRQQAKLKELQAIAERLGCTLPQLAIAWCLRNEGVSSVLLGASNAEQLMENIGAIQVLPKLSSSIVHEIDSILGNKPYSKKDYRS

Regarding `Cc1c(Cl)cccc1N1C(=O)c2ccccc2C1=O`, the cell count in test [1] amounted to 275. Moreover, the inhibition in test [1] is 7.5% (inactive); in test [3], 16.9% (inactive); in test [7], -1.09% (inactive); in test [8], 15.5% (inactive). Further, in test [2], the inhibition of aggregation was -0.9% (inactive). Also, the nuclei count in test [2] was determined as 90.5%; in test [3] it was 93.5%. Further, the fluorescence slope in test [4] is -0.502 (inactive). Besides, the NADPH fluorescence slope in test [5] was -3.6e-05 (inactive). Besides, the slope in test [6] is 0.00611 (inactive).
For `CC(=O)Nc1ccc(S(=O)(=O)CCC#N)cc1`, in test [1], the cell count was 424. The inhibition is 7.2% (inactive) in test [1], -113% (inactive) in test [3], 11.9% (inactive) in test [7] and 20% (inactive) in test [8]. Besides, in test [2], the inhibition of aggregation is 2.2% (inactive). Further, the nuclei count in test [2] worked out at 90.4%; in test [3] it was 107%. The fluorescence slope in test [4] was -0.482 (inactive). In test [5], the NADPH fluorescence slope is -3.9e-05 (inactive). Besides, in test [6], the slope was 0.00638 (inactive).
For the molecule `CC1(C)Cc2cccc(OCC(O)CN3CCN(c4ccccn4)CC3)c2O1` (centres undefined), the cell count in test [1] was 518. Moreover, the inhibition in test [1] is -7.3% (inactive); in test [3] it was -90.2% (inactive); in test [7] it was -6.85% (inactive); in test [8], -0.552% (inactive). Moreover, the inhibition of aggregation in test [2] is 3.5% (inactive). For the same molecule, the figures for the nuclei count in test [2] and in test [3] were 92.3% and 111%, respectively. Also, the fluorescence slope in test [4] was -0.624 (inactive). Besides, in test [5], the NADPH fluorescence slope was -2e-05 (inactive). For the same molecule, the slope in test [6] was 0.00547 (inactive).
Regarding `C=CCn1c(SCC(=O)Nc2ccccc2OC)nnc1-c1ccccn1`, the cell count in test [1] turned out to be 684. The inhibition was 9.1% (inactive) in test [1], -6.9% (inactive) in test [3], 7.11% (inactive) in test [7] and 18.2% (inactive) in test [8]. Also, the inhibition of aggregation in test [2] is 32.8% (inactive). The nuclei count stood at 65.8% in test [2] and 113% in test [3]. In addition, in test [4], the fluorescence slope is -0.344 (inactive). For the same molecule, the NADPH fluorescence slope in test [5] was -2.6e-05 (inactive). The slope in test [6] was 0.0051 (inactive).
With `C=C(C)Cn1c(N2CCN(CC)CC2)nc2c1c(=O)[nH]c(=O)n2C`, in test [1], the cell count stood at 441. For the same molecule, the inhibition in test [1] is 14% (inactive); in test [3], 12.3% (inactive); in test [7], 2.55% (inactive); in test [8] it was 25.8% (inactive). In addition, the inhibition of aggregation in test [2] was -6.4% (inactive). Moreover, the nuclei count in test [2] stood at 81.9%; in test [3] it was 104%. The fluorescence slope in test [4] was -0.528 (inactive). Besides, the NADPH fluorescence slope in test [5] was -1.8e-05 (inactive). The slope in test [6] is 0.00582 (inactive).
On to `CCC(=O)N1Cc2ccccc2-c2ccccc2C1=O`, for which the cell count in test [1] stood at 642. Also, the inhibition in test [1] is 3% (inactive); in test [3], 11% (inactive); in test [7] it was 12.1% (inactive); in test [8], 12.9% (inactive). The inhibition of aggregation in test [2] was -14.4% (inactive). The nuclei count in test [2] was 98.3%; in test [3], 126%. Further, the fluorescence slope in test [4] is -0.618 (inactive). Moreover, the NADPH fluorescence slope in test [5] was -1.2e-05 (inactive). Besides, the slope in test [6] is 0.006 (inactive).
On to `CC(=O)N(C)C1(c2nnnn2CCOC(=O)Nc2ccc(Cl)cc2)CCCCC1`, for which the cell count in test [1] came out at 498. The inhibition in test [1] was 4.3% (inactive); in test [3], -33.3% (inactive); in test [7], 1.79% (inactive); in test [8], 20.6% (inactive). The inhibition of aggregation in test [2] is 5.4% (inactive). The nuclei count in test [2] came out at 107%; in test [3] it was 105%. In addition, in test [4], the fluorescence slope is -0.398 (inactive). Moreover, the NADPH fluorescence slope in test [5] was -3.1e-05 (inactive). In test [6], the slope is 0.00444 (inactive).
Turning to `CCN(CC)c1ccc2cc(-c3nc4ccccc4[nH]3)c(=O)oc2c1`, in test [1], the cell count came out at 437. Also, the inhibition in test [1] is 11.7% (inactive); in test [3] it was -74.3% (inactive); in test [7], 20.9% (inactive); in test [8], 32.6% (inactive). For the same molecule, the inhibition of aggregation in test [2] was 90.2% (active). In addition, the nuclei count was 98.9% in test [2] and 116% in test [3]. For the same molecule, in test [4], the fluorescence slope is -0.313 (inactive). Also, the NADPH fluorescence slope in test [5] is 4.5e-05 (inactive). Also, in test [6], the slope is 0 (active).
As for `COC(=O)CC1C(=O)NCCN1C(=O)NC1CCCCC1` (centres undefined), the cell count in test [1] came to 714. In addition, the inhibition in test [1] was -4.5% (inactive); in test [3], -116% (inactive); in test [7] it was -2.45% (inactive); in test [8], 2.41% (inactive). Besides, the inhibition of aggregation in test [2] is -18.8% (inactive). Besides, the nuclei count in test [2] and in test [3] was 110% throughout. Further, the fluorescence slope in test [4] is -0.559 (inactive). In test [5], the NADPH fluorescence slope was -1.3e-05 (inactive). The slope in test [6] is 0.0059 (inactive).
On to `CCOC(=O)N1CCN(c2cc(=O)n(-c3ccccc3Cl)c(=O)[nH]2)CC1`, for which the cell count in test [1] is 553. Also, the inhibition was -7.4% (inactive) in test [1], 15% (inactive) in test [3], -11.4% (inactive) in test [7] and 11.8% (inactive) in test [8]. For the same molecule, in test [2], the inhibition of aggregation was 12.5% (inactive). Further, the nuclei count in test [2] turned out to be 84.2%; in test [3], 90.2%. In test [4], the fluorescence slope is -0.581 (inactive). Further, the NADPH fluorescence slope in test [5] was -4.3e-05 (inactive). Besides, the slope in test [6] is 0.00703 (inactive).
Consider `CCCc1cc(C(=O)Nc2sc3c(c2C#N)CCC3)no1`, for which the cell count in test [1] is 633. The inhibition is -2.9% (inactive) in test [1], -34.8% (inactive) in test [3], 7.08% (inactive) in test [7] and 10.9% (inactive) in test [8]. For the same molecule, the inhibition of aggregation in test [2] is 11.9% (inactive). Further, the nuclei count turned out to be 95.8% in test [2] and 116% in test [3]. Besides, in test [4], the fluorescence slope is -0.568 (inactive). Moreover, the NADPH fluorescence slope in test [5] is -2.8e-05 (inactive). Besides, the slope in test [6] was 0.00643 (inactive).
Regarding `CCOc1cc(S(=O)(=O)NCc2ccc3c(c2)OCO3)ccc1F`, in test [1], the cell count came out at 266. In addition, the inhibition in test [1] was 1.8% (inactive); in test [3], -32.5% (inactive); in test [7], 15.3% (inactive); in test [8], 9.83% (inactive). Besides, in test [2], the inhibition of aggregation was -4.1% (inactive). Further, the nuclei count in test [2] was 98.6%; in test [3], 103%. Also, the fluorescence slope in test [4] is -0.407 (inactive). Further, the NADPH fluorescence slope in test [5] was -3.8e-05 (inactive). Moreover, the slope in test [6] is 0.00471 (inactive).
Regarding `C=CCNC(=O)c1cc(-c2ccccc2O)on1`, the cell count in test [1] was determined as 856. For the same molecule, the inhibition in test [1] was -0.5% (inactive); in test [3] it was -63.2% (inactive); in test [7], -22.6% (inactive); in test [8] it was -96.4% (inactive). Moreover, the inhibition of aggregation in test [2] was -0.2% (inactive). The nuclei count in test [2] came to 109%; in test [3], 113%. Further, in test [4], the fluorescence slope was -0.588 (inactive). The NADPH fluorescence slope in test [5] is -1.8e-05 (inactive). Also, the slope in test [6] is 0.0069 (inactive).
As to `COCCn1nnnc1C(C(C)C)N1CCN(C(=O)c2ccco2)CC1` (centres undefined), in test [1], the cell count was 314. Further, the inhibition is 1.6% (inactive) in test [1], -23.9% (inactive) in test [3], -9.3% (inactive) in test [7] and -17.2% (inactive) in test [8]. For the same molecule, the inhibition of aggregation in test [2] is 10% (inactive). For the same molecule, the nuclei count in test [2] is 85.2%; in test [3] it was 121%. The fluorescence slope in test [4] is -0.511 (inactive). Besides, in test [5], the NADPH fluorescence slope was 4.3e-05 (inactive). The slope in test [6] is 0.00753 (inactive).

The values above are taken from PubChem BioAssay.
